Results from PubChem BioAssay AID504850 (National Center for Advancing Translational Sciences (NCATS), 2011).
In all, about 2,300 compounds went through this assay and about 1,200 (52%) were called active. Inconclusive results (about 34%) are left out. The call rests on the fitted dose curve; in most records, active means well fitted inhibition curve with a large enough effect; inconclusive means small, poorly fitted or top-dose-only effect, or effect the other way; inactive means no such curve, though single readings can be large or run the other way. The set was probably picked from earlier hits. The list shows a part of the results.

Assay: Confirmation screen for delayed death inhibitors of the malarial parasite plastid, 48 hour incubation; further: nearly all actives have a fitted effect of over 65% in size
Details: P. falciparum-infected erythrocytes, luciferase growth; series mostly up to 28.7 µM
Outline: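 Erythrocytes infected with luciferase-expressing P. falciparum (2% hematocrit, 0.1% parasitemia) incubated with compounds 48 hours at 37 C, 5% CO2, in RPMI/Albumax. Growth inhibition scored as reduced luminescence after detection reagent.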
Potency means the concentration at half of the fitted maximal effect.

Compound | Potency
CCc1noc(C)c1C(=O)N1CCC(CCC(=O)Nc2cccc(C)c2)CC1 | 11.2 µM (active)
CN(CCOc1ccccc1)C(=O)C1CCC(=O)N(CCN2CCOCC2)C1 (stereo unspecified) | inactive
Cc1nn(C(C)C(=O)NCCC2=CCCCC2)c(=O)c2nn(-c3ccccc3)c(C)c12 (stereo unspecified) | 12.6 µM (active)
CCc1ccccc1Nc1nc(N)nc(COC(=O)CCC(=O)c2ccc(F)cc2)n1 | 8.91 µM (active)
Cc1ccc(-c2csc3ncn(CC#N)c(=O)c23)cc1C | inactive
Cc1cc(NC(=O)COC(=O)c2ccccc2S(=O)(=O)N(C)c2ccccc2)no1 | 8.91 µM (active)
COCCN(C(=O)c1ccccc1F)c1nnc(-c2ccc(OC)cc2)s1 | 10 µM (active)
Cc1cc(C)nc(SCc2nnc(SCC(=O)Nc3nc(-c4ccccc4)cs3)n2C)n1 | 14.1 µM (active)
CCN(CC)c1ccc(/C=N/NC(=S)NC)c(O)c1 | 10 µM (active)
CC(C)(C)c1cc(NC(=O)CCl)n(-c2ccccc2)n1 | 12.6 µM (active)
CN(C)c1ccc2nc3ccc(=[N+](C)C)cc-3sc2c1 | 0.0794 µM (active)
O=C1c2cc(F)ccc2-n2c1nc1ccccc1c2=O | 0.178 µM (active)
O=C(COc1ccc(Cl)cc1)Nc1cc(S(=O)(=O)N2CCCCC2)ccc1N1CCCCC1 | 5.62 µM (active)
CCOC(=O)c1c(C)sc2c1N(C(=O)CCl)c1cc(Cl)ccc1S2 | 3.98 µM (active)
CSc1ccc(C2c3[nH]c4ccccc4c3CCN2C(=O)c2ccnn2C)cc1 (stereo unspecified) | 7.08 µM (active)
Cc1ccc(-n2ncc3c(SCc4ccccn4)ncnc32)c(C)c1 | 12.6 µM (active)
COc1cnc(-c2ccccn2)nc1Oc1ccc(C(C)(C)C)cc1 | 4.47 µM (active)
Cc1ccc(-n2nnnc2Sc2nc([N+](=O)[O-])nn2C)cc1C | 3.55 µM (active)
CCc1ccc(-c2nc3ccc(Br)cc3c(C(=O)O)c2C)s1 | inactive

Compound | Potency
CSc1c(CC(=O)Nc2ccccc2)n(C)c2ccccc12 | 8.91 µM (active)
O=S(=O)(c1ccc(Cl)c(NC(=S)N/N=C/c2ccc(O)cc2)c1)N1CCOCC1 | 11.2 µM (active)
CCOC(=O)C(=Cc1ccc(-n2cncn2)cc1)C(=O)OCC | 15.8 µM (active)
CC1CCN(CCNC(=O)C2CCN(S(=O)(=O)c3cccc4nsnc34)CC2)CC1 | 14.1 µM (active)
Cn1nnnc1Sc1ncnc2scc(-c3ccc[nH]3)c12 | 12.6 µM (active)
O=C(C=C=Nc1ccccc1)C(=O)N=C=Cc1ccccc1 | 14.1 µM (active)
CC(=O)Nc1sc(C)c(C)c1C(=O)OCC(=O)N(CC(C)C)C1CCS(=O)(=O)C1 (stereo unspecified) | 12.6 µM (active)
Cc1cnc(CNC(=O)c2ccc3oc(Cc4ccccc4)nc3c2)[nH]1 | 15.8 µM (active)
COc1ccc(C(=O)/C=C/c2cccnc2)c(OC)c1 | 7.94 µM (active)
O=C(COc1ccccc1)NNc1c2ccccc2nc2ccccc12 | 11.2 µM (active)
Cc1cc(C)c2[nH]c(C(=O)N3CCC(n4nccc4NC(=O)C4CC4)CC3)c(C)c2c1 | 12.6 µM (active)
O=C(O)c1nn(CCSc2ccccc2F)c(=O)c2ccccc12 | inactive
CCOc1ccc(S(=O)(=O)N2CCN(C(=O)CCOc3ccccc3C)CC2)cc1 | 12.6 µM (active)
CN1c2ccccc2-c2nc3ccccc3n2C1c1cccs1 (stereo unspecified) | 7.08 µM (active)
CCN1CCN(c2ccc(S(=O)(=O)N3CCCCC3)cc2NC(=O)COc2cc(C)ccc2Cl)CC1 | 14.1 µM (active)
O=C(Nc1c2c(nn1-c1ccc([N+](=O)[O-])cc1)CS(=O)(=O)C2)c1cccs1 | inactive
COC(=O)[C@H](Cc1ccccc1)N(C)S(=O)(=O)c1cccc(S(=O)(=O)N(C)[C@@H](Cc2ccccc2)C(=O)OC)c1 | 12.6 µM (active)
CC(=O)/C(C#N)=C1\NC(=O)C(Cc2ccc(F)cc2)S1 (stereo unspecified) | 10 µM (active)
O=C(CCl)Nc1cccc(S(=O)(=O)NC2=NCCC2)c1 | 1.26 µM (active)

Compound | Potency
CCN1CCCC1CNC(=O)c1ccc2c(c1)N(Cc1ccccc1F)C(=O)c1ccccc1S2(=O)=O (stereo unspecified) | 5.01 µM (active)
COc1ccc(CNCc2ccc3ccccc3c2)c(OC)c1 | 11.2 µM (active)
CCC(=O)N1CCN(c2ccc(NC(=O)c3ccc([N+](=O)[O-])o3)cc2Cl)CC1 | 12.6 µM (active)
CCN(CC)CCNC(=O)C1c2cc(OC)c(OC)cc2C(=O)N2CCc3ccccc3C12 (stereo unspecified) | 7.08 µM (active)
CC(C)Cc1csc(NC(=O)C(C)C)c1C(=O)O | inactive
COc1ccc(Cn2c(-c3ccccc3)nc3c(c(=O)c4ccccc4n3C)c2=O)cc1 | 11.2 µM (active)
CCO[C@H]1OC(C(=O)N2CCN(Cc3ccc4c(c3)OCO4)CC2)=C[C@@H](c2ccc(C(F)(F)F)cc2)[C@@H]1CCCO | 3.55 µM (active)
CCOc1ccc(C2c3[nH]c4ccccc4c3CCN2Cc2cccn2-c2ncccn2)cc1 (stereo unspecified) | 12.6 µM (active)
Cc1ccc(C(=O)OCc2nnc(-c3ccc(Br)cc3)o2)cc1 | inactive
Cc1ccccc1-n1nc2c(c1NC(=O)C1CCCC1)CS(=O)(=O)C2 | inactive
N=C(N)c1ccc(/C=C/c2ccc(C(=N)N)cc2O)cc1 | 0.708 µM (active)
Clc1ccc2nc(-c3ccccn3)c(Nc3ccc4c(c3)OCO4)n2c1 | 11.2 µM (active)
COc1ccccc1N1CCN(C2CCCN(Cc3ccc(Cl)cc3)C2)CC1 (stereo unspecified) | 6.31 µM (active)
Cc1sc2nc(C3CC3)nc(SCC(=O)N3c4ccccc4CC3C)c2c1C (stereo unspecified) | 14.1 µM (active)
COc1ccccc1-c1cc(C(=O)N/N=C/c2ccc(C)o2)c2ccccc2n1 | inactive
COc1cc(OC)cc(C(=O)Nc2ccc3c(c2)CCCN3C(=O)c2cccs2)c1 | 12.6 µM (active)
CCc1nc(Nc2ccncc2)c2oc3ccccc3c2n1 | 10 µM (active)
Cc1cccc(-n2ncc3c2CCCC3NC(=O)C2=CC(=O)CC(C)(C)O2)c1C (stereo unspecified) | 15.8 µM (active)
